# About 79,000 compounds went through this panel and 15% of them were active in at least one assay; those are over-represented in the sample as a whole. Values without a mark were called inactive. Cut-off read from the data, not from the text of the source: active = growth inhibition above about 70%; inactive = the rest.
# Assay: NCI Yeast Anticancer Drug Screen. Data for the mlh1 rad18 strain (AID 175)
# Conditions: S. cerevisiae mlh1 rad18 strain growth inhibition; at 50.0 µM; stronger effect = higher value
# In short: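 Compound-treated yeast growth, normalised to vehicle controls. Strain bears defined DNA repair mutations.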
row,Compound,growth inhibition [%]
1,COc1ccc(-c2cc(=O)c3ccc(O)cc3o2)cc1,38
2,CCOC(=O)NC(C)(C)CN(C(=O)OCC)c1ccccc1,-10.7
3,COc1ccc2c(c1C)CN1CCc3cc4c(cc3C1=C2)OCO4,61.1
4,CCOC(=O)c1sc(N)nc1-c1ccccc1,24.6
5,COc1cc(-c2cc(=O)c3ccc(O)cc3o2)cc(OC)c1OC,2.2
6,CC1(O)CC2CC1C(C(=O)O)C2C(=O)O (configuration not stated),-15.1
7,NS(=O)(=O)c1ccc(NC(=O)/C=C/C(=O)O)cc1,-4
8,COc1ccc(-c2cc(=O)c3c(C)cc(O)cc3o2)cc1,37.9
9,N#C/C(=C/c1ccc(O)c(O)c1)C(N)=O,17.1
10,Fc1ccccc1Nc1n[nH]c(=S)s1,38.8
11,CCOc1ccc(NC(=O)C2CCC(C)(C(=O)O)C2(C)C)cc1 (configuration not stated),-0.8
12,CCn1c(C)nc2cc(S(=O)(=O)CS(C)(=O)=O)ccc21,19.8
13,CC1CC(C)(C)N=C(Cc2ccccc2)O1 (configuration not stated),2.05
14,COC(=O)c1ccc2oc(=O)cc(C)c2c1O,11.7
15,CCCCCCCCCCCCOc1ccccc1,7.6
16,CC(O)Cn1cnc2c1c(=O)n(C)c(=O)n2C (configuration not stated),-30.1
17,CCn1c(C)[n+](CC)c2ccc(C(F)(F)F)cc21,14.9
18,C=CN1C(=O)N(C=C)C(C)(CC(C)C)C1=O (configuration not stated),15.8
19,N#C/C(=C\c1ccc(-c2ccccc2)cc1)C(N)=O,27.6

row,Compound,growth inhibition [%]
1,N#[N+]c1ccc2c(S(=O)(=O)O)cccc2c1O,-25.7
2,Cc1ccccc1NC(=S)Nc1ccccn1,10.3
3,CCCCCCCCCCCCOc1ccc(C)cc1,5.3
4,CCCN(CCC)CCC(=O)OCC,-10.9
5,NC(=O)NC(CCCN=C(N)N)C(=O)O (configuration not stated),-36.1
6,COc1ccc(CNc2ccccn2)cc1,40.2
7,Cc1ccc2c(c1)=N/C(=N\c1nc(O)c(O)[nH]1)N=2,-4.55
8,CN1C(=S)c2ccccc2S1(=O)=O,24.2
9,CC12CC3(C)CC(C)(C1)CC(C(Cl)C(=O)O)(C2)C3 (configuration not stated),29.2
10,CCN(CC)c1ccc(N=Cc2ccccc2S(=O)(=O)O)cc1,34
11,COC(=O)C(C)CN1CC(C)OC(C)C1 (configuration not stated),-13.2
12,COc1cc(/C=N/N2C(=O)c3ccccc3C2=O)ccc1O,25.9
13,COc1cc(/C=C2/SC(=S)NC2=O)cc(OC)c1OC,19.4
14,COc1ccc(-c2cc(=O)c3c(ccc4ccccc43)o2)cc1,7
15,CCCCCCCCCCCCCCCCOc1ccc(C)cc1,-27.9
16,O=C1c2ccccc2C(=O)N1/N=C/c1cc(Cl)cc(Cl)c1O,-4.95
17,Cc1ccc(Cl)cc1NCN1C(=O)c2ccccc2C1=O,11.1
18,CCOC(=O)CC(=O)c1ccc(C)cc1,9.75
